# Measured values reported in publication PMC7862700, “An all-to-all approach to the identification of sequence-specific readers for epigenetic DNA modifications on cytosine”.
# Key:
# Assay in all cases: DAPPL (digital affinity profiling via proximity ligation, sequencing); 10 mM Tris-HCl pH 7.5, 50 mM NaCl, 1 mM DTT, 4% glycerol, room temperature, 30 min; GST-TFs on glutathione beads, 16-mer random dsDNA library, 0.1% formaldehyde crosslink after washing; high values mean tight binding
# [1] = target: T1, FLI1 (Homo sapiens, UniProt Q01543 1-452); conditions: protein: recombinant; tags: N-terminal GST; dsDNA, one strand shown
# T1 sequence: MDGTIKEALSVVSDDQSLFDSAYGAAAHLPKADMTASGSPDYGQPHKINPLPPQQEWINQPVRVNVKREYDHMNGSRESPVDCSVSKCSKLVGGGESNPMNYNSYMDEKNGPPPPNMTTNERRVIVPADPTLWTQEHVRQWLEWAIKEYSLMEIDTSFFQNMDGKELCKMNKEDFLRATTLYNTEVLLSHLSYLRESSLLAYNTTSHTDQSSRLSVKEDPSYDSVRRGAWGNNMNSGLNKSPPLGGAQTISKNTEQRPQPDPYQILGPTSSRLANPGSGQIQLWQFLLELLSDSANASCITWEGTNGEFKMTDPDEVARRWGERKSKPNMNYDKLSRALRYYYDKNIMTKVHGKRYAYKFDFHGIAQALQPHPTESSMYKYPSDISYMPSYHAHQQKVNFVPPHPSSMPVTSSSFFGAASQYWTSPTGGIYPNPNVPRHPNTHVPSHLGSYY
# Outline: (§1)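 Pools were built from human transcription factors expressed in yeast as GST fusions, captured on glutathione beads and DNA-barcoded, along with a tag-only sample. Incubation with 200 nmole of a 16-mer random double-stranded DNA library lasted 30 min at room temperature in Tris/NaCl/DTT/glycerol buffer, and was followed by washing, 0.1% formaldehyde crosslinking, proximity ligation, PCR amplification and Illumina NextSeq500 sequencing. Binding signal is the quotient of each hexamer's read frequency for a factor and its frequency for the tag-only sample.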
# [2] = target: T2, ELK1 (Homo sapiens, UniProt P19419 1-428); conditions: protein: recombinant; tags: N-terminal GST; dsDNA, one strand shown
# T2 sequence: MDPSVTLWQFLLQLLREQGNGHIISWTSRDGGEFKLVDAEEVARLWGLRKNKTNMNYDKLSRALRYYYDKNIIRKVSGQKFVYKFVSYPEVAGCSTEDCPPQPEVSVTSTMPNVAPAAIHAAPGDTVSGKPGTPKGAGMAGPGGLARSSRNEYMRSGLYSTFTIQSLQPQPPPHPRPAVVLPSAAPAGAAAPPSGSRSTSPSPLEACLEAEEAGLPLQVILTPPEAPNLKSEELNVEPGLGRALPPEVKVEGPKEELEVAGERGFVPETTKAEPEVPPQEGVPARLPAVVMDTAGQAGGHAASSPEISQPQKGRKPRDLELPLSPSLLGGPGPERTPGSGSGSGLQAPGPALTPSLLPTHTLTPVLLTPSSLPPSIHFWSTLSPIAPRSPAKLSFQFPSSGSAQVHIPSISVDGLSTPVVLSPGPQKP
# Outline: as §1
# [3] = target: T3, GABPA (Homo sapiens, UniProt Q06546 1-454); conditions: protein: recombinant; tags: N-terminal GST; dsDNA, one strand shown
# T3 sequence: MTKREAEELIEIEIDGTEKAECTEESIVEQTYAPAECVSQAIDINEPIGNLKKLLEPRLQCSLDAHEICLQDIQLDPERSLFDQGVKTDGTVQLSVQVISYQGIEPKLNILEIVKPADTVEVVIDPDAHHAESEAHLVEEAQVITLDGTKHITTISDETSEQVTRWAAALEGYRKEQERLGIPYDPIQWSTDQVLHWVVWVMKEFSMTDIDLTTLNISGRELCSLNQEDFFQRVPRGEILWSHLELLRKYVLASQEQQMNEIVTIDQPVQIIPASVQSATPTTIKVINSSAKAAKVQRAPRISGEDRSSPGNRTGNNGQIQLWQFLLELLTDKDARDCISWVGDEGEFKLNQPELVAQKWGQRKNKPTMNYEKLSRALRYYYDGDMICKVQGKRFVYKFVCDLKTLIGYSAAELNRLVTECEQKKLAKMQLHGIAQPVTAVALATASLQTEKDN
# Outline: as §1
# [4] = target: T4, ERG (Homo sapiens, UniProt P11308 1-479); conditions: protein: recombinant; tags: N-terminal GST; dsDNA, one strand shown
# T4 sequence: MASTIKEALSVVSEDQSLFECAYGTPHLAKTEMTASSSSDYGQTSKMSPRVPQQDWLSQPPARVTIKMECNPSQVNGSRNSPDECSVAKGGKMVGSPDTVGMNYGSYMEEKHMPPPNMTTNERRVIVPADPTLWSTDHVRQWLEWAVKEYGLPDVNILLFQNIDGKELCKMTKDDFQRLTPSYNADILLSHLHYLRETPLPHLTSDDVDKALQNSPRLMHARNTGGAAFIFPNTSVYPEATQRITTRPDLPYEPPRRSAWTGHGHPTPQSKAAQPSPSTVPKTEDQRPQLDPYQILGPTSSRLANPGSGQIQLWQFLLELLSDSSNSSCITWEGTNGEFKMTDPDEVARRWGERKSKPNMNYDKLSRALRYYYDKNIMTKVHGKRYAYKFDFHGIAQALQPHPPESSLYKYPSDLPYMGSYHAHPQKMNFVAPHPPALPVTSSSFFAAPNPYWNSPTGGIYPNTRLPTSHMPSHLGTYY
# Outline: as §1
# [5] = target: ELF1 (Homo sapiens, UniProt P32519 1-619); conditions: protein: recombinant; tags: N-terminal GST; dsDNA, one strand shown
# Outline: as §1
# [6] = target: T5, EHF (Homo sapiens, UniProt Q9NZC4 1-300); conditions: protein: recombinant; tags: N-terminal GST; dsDNA, one strand shown
# T5 sequence: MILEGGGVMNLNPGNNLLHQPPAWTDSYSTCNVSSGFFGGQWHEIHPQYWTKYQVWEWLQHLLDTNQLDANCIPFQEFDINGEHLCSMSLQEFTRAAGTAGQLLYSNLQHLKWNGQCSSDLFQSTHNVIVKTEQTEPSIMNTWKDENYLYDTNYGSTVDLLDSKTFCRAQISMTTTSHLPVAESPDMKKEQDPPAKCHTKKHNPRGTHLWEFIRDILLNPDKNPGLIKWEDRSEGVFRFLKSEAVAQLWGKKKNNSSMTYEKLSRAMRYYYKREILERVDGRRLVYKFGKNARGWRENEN
# Outline: as §1
# [7] = target: SPI1 (Homo sapiens, UniProt P17947 1-270); conditions: protein: recombinant; tags: N-terminal GST; dsDNA, one strand shown
# Outline: as §1
# [8] = target: SPIB (Homo sapiens, UniProt Q01892 1-262); conditions: protein: recombinant; tags: N-terminal GST; dsDNA, one strand shown
# Outline: as §1
# [9] = target: T6, ELK3 (Homo sapiens, UniProt P41970 1-407); conditions: protein: recombinant; tags: N-terminal GST; dsDNA, one strand shown
# T6 sequence: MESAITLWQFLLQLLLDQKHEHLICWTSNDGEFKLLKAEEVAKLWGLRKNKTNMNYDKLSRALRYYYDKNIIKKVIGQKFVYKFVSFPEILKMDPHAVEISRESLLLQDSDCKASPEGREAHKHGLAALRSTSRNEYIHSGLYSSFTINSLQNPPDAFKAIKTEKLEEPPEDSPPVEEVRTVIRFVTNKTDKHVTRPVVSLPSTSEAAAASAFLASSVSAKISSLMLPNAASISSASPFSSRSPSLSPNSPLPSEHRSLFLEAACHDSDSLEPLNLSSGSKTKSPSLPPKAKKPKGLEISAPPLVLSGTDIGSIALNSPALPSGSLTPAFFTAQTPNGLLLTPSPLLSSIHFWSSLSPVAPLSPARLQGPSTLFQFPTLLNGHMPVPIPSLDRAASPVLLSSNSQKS
# Outline: as §1
# [10] = target: T7, FEV (Homo sapiens, UniProt Q99581 1-238); conditions: protein: recombinant; tags: N-terminal GST; dsDNA, one strand shown
# T7 sequence: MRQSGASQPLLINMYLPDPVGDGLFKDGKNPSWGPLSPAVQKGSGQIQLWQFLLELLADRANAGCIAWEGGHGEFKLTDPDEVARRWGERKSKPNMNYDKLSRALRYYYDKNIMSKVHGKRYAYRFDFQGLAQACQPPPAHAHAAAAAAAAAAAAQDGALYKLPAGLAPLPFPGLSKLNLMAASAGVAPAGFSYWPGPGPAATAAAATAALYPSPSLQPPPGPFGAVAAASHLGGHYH
# Outline: as §1
# [11] = target: ETV5 (Homo sapiens, UniProt P41161 1-510); conditions: protein: recombinant; tags: N-terminal GST; dsDNA, one strand shown
# Outline: as §1
# [12] = target: HSF1 (Homo sapiens, UniProt Q00613 1-529); conditions: protein: recombinant; tags: N-terminal GST; chain copies: 3; dsDNA, one strand shown
# Outline: as §1
# [13] = target: T8, SPIC (Homo sapiens, UniProt Q8N5J4 1-248); conditions: protein: recombinant; tags: N-terminal GST; dsDNA, one strand shown
# T8 sequence: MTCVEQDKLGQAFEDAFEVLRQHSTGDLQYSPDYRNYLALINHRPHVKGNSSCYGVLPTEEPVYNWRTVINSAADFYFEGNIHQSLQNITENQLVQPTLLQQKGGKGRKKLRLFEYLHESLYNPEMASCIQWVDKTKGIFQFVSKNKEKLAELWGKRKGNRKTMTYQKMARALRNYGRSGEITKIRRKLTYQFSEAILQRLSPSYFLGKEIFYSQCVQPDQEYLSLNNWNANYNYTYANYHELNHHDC
# Outline: as §1
# [14] = target: ELF4 (Homo sapiens, UniProt Q99607 1-663); conditions: protein: recombinant; tags: N-terminal GST; dsDNA, one strand shown
# Outline: as §1
# [15] = target: T9, ELK4 (Homo sapiens, UniProt P28324-2 1-405); conditions: protein: recombinant; tags: N-terminal GST; dsDNA, one strand shown
# T9 sequence: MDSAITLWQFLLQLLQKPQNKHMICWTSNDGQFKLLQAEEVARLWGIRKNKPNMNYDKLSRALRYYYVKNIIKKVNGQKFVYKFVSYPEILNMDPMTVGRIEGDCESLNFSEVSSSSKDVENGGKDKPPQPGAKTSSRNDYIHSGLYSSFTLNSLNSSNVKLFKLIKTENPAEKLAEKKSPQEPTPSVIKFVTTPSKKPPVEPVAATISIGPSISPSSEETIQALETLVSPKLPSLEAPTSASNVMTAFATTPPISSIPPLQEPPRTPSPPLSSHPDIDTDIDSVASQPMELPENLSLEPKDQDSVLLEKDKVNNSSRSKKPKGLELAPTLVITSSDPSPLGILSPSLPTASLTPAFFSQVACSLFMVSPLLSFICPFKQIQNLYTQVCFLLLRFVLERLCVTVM
# Outline: as §1
# [16] = target: T10, ETV2 (Homo sapiens, UniProt O00321 1-342); conditions: protein: recombinant; tags: N-terminal GST; dsDNA, one strand shown
# T10 sequence: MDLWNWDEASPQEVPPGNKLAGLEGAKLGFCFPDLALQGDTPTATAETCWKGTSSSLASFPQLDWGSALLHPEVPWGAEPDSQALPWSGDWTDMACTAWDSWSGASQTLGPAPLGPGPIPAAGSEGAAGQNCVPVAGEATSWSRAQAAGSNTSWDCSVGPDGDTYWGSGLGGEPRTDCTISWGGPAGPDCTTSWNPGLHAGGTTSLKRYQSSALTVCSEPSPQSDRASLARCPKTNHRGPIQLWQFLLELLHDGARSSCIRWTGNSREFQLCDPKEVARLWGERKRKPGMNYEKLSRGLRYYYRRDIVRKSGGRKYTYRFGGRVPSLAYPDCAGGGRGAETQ
# Outline: as §1
# [17] = target: T11, ELF3 (Homo sapiens, UniProt P78545 1-371); conditions: protein: recombinant; tags: N-terminal GST; dsDNA, one strand shown
# T11 sequence: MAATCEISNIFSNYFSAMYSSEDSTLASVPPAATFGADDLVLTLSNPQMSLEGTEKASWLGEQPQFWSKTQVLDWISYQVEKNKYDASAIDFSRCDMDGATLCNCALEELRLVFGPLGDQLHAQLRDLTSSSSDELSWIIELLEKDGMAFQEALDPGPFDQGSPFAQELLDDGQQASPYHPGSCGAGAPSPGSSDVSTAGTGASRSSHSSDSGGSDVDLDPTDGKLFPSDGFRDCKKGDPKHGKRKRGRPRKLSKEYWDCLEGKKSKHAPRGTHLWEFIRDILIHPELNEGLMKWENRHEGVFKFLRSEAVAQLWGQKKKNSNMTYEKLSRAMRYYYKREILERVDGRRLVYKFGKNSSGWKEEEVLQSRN
# Outline: as §1
# [18] = target: CRX (Homo sapiens, UniProt O43186 1-299); conditions: protein: recombinant; tags: N-terminal GST; dsDNA, one strand shown
# Outline: as §1
# [19] = target: ETV1 (Homo sapiens, UniProt P50549 1-477); conditions: protein: recombinant; tags: N-terminal GST; dsDNA, one strand shown
# Outline: as §1
# Sequence of CRX (O43186 whole entry): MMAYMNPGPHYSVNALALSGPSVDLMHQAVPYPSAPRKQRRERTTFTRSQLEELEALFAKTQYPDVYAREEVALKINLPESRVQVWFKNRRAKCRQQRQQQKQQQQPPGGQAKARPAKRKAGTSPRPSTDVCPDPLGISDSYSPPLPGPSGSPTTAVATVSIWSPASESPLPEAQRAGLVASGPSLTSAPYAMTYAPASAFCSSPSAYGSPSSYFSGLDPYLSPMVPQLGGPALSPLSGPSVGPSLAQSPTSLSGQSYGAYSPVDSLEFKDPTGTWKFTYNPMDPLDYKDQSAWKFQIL
# Sequence of ETV5 (P41161 whole entry): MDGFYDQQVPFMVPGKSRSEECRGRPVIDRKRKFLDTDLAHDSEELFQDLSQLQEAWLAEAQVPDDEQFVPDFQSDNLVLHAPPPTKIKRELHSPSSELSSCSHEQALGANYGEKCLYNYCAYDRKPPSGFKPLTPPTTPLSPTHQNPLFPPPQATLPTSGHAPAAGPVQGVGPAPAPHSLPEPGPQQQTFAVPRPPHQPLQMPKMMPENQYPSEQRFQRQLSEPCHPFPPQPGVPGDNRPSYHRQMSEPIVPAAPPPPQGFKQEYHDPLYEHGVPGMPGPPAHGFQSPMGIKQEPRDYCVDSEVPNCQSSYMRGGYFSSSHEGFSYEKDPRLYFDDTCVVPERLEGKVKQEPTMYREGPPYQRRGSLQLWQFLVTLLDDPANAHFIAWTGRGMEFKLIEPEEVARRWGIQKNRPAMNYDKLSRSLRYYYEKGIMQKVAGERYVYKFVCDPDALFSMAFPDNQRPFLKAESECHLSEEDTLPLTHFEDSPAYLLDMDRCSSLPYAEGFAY
# Sequence of HSF1 (Q00613 whole entry): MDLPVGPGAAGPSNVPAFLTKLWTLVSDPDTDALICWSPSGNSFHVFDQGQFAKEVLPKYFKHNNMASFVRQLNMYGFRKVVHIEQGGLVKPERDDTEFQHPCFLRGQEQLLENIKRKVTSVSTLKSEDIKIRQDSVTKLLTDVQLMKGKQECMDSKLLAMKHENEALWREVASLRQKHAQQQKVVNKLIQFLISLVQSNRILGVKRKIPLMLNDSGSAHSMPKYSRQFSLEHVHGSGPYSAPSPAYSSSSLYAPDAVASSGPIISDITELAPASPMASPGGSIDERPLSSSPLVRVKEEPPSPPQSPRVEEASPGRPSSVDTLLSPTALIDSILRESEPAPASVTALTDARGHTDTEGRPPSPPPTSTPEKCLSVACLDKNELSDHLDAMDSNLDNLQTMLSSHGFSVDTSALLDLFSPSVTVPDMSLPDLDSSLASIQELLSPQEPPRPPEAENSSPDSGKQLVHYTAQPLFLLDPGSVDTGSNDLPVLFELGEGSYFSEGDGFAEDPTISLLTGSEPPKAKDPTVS
# Sequence of ELF1 (P32519 whole entry): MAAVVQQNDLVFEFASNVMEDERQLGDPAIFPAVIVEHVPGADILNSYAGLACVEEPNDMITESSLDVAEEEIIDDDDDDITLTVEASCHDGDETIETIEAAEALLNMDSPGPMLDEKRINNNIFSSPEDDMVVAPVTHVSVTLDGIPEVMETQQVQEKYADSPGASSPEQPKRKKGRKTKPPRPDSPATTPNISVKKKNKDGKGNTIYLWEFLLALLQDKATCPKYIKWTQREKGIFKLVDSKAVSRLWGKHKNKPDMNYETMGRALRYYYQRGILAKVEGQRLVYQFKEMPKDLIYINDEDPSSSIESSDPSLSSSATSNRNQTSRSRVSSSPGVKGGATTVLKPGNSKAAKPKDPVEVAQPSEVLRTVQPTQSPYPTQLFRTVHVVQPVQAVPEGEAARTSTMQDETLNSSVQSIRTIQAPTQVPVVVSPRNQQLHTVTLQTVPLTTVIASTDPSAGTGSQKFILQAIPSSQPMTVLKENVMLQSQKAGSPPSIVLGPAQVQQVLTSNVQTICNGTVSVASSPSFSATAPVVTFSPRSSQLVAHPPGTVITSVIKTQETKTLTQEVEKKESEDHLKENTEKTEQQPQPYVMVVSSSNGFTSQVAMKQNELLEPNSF
# Sequence of ETV1 (P50549 whole entry): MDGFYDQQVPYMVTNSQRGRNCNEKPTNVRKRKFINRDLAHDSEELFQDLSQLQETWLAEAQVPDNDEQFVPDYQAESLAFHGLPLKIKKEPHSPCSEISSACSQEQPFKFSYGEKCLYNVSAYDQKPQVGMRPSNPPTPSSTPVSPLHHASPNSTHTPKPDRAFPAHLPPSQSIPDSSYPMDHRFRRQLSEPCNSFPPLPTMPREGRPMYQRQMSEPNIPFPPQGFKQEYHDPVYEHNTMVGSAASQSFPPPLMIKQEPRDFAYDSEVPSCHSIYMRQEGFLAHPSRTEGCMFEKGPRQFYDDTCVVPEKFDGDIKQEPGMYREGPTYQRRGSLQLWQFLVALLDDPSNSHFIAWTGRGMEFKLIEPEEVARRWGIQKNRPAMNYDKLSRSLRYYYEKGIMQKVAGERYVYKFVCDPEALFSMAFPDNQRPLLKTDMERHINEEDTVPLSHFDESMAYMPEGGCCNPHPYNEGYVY
# Sequence of ELF4 (Q99607 whole entry): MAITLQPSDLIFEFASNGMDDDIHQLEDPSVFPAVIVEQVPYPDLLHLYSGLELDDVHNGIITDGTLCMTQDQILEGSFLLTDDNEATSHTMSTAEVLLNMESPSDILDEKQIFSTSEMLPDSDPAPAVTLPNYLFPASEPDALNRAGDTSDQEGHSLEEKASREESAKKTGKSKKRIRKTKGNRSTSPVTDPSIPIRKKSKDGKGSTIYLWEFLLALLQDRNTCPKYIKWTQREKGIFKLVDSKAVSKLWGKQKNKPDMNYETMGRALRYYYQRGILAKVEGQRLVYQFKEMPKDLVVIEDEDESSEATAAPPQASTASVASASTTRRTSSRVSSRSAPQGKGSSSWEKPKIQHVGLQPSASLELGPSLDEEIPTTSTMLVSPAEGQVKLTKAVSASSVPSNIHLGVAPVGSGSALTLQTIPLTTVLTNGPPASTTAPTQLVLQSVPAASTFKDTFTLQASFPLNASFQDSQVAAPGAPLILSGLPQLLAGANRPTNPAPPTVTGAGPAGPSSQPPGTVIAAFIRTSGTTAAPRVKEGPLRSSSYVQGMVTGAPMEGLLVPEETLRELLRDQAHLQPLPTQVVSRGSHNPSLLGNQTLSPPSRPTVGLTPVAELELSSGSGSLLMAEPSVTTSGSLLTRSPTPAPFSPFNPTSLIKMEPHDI
# Sequence of SPIB (Q01892 whole entry): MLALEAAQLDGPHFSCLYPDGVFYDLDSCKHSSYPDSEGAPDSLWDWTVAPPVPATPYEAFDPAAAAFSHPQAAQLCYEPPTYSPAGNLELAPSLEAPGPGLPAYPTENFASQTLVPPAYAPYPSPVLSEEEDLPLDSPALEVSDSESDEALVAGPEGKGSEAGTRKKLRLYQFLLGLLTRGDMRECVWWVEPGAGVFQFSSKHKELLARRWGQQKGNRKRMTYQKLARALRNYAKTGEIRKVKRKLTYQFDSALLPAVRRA
sequence,measurement,setting,value
TTTCTA,binding signal,[1],"1.3 fold enrichment (6-mer frequency, TF over GST control)"
same,binding signal,[2],"1.39 fold enrichment (6-mer frequency, TF over GST control)"
same,binding signal,[3],"1.29 fold enrichment (6-mer frequency, TF over GST control)"
same,binding signal,[4],"1.34 fold enrichment (6-mer frequency, TF over GST control)"
same,binding signal,[5],"1.28 fold enrichment (6-mer frequency, TF over GST control)"
same,binding signal,[6],"1.36 fold enrichment (6-mer frequency, TF over GST control)"
same,binding signal,[7],"1.36 fold enrichment (6-mer frequency, TF over GST control)"
same,binding signal,[8],"1.19 fold enrichment (6-mer frequency, TF over GST control)"
same,binding signal,[9],"1.26 fold enrichment (6-mer frequency, TF over GST control)"
same,binding signal,[10],"1.34 fold enrichment (6-mer frequency, TF over GST control)"
same,binding signal,[11],"1.37 fold enrichment (6-mer frequency, TF over GST control)"
same,binding signal,[12],"3.01 fold enrichment (6-mer frequency, TF over GST control)"
same,binding signal,[13],"1.52 fold enrichment (6-mer frequency, TF over GST control)"
same,binding signal,[14],"1.33 fold enrichment (6-mer frequency, TF over GST control)"
same,binding signal,[15],"1.34 fold enrichment (6-mer frequency, TF over GST control)"
same,binding signal,[16],"1.27 fold enrichment (6-mer frequency, TF over GST control)"
same,binding signal,[17],"1.36 fold enrichment (6-mer frequency, TF over GST control)"
same,binding signal,[18],"1.97 fold enrichment (6-mer frequency, TF over GST control)"
same,binding signal,[19],"1.47 fold enrichment (6-mer frequency, TF over GST control)"
